Test results taken from PMC4336329 (PLoS ONE, 2015).
The campaign covered roughly 310,000 compounds. About 14,000 (4.5%) showed an effect of 50% or more. Effects have a minus sign here. Many of the other results were omitted from the sample, so strong results are more common in it than they were.

Biological target: human ether-à-go-go-related gene (hERG) potassium channel (human, UniProt Q12809)
Assay: primary screen, population patch clamp on CHO cells stably expressing hERG; higher = less effect of the substance
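Also: peak tail current of the secondary pulse compared with the same well before compound.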

Chain of human ether-à-go-go-related gene (hERG) potassium channel (Q12809 whole entry, looked up): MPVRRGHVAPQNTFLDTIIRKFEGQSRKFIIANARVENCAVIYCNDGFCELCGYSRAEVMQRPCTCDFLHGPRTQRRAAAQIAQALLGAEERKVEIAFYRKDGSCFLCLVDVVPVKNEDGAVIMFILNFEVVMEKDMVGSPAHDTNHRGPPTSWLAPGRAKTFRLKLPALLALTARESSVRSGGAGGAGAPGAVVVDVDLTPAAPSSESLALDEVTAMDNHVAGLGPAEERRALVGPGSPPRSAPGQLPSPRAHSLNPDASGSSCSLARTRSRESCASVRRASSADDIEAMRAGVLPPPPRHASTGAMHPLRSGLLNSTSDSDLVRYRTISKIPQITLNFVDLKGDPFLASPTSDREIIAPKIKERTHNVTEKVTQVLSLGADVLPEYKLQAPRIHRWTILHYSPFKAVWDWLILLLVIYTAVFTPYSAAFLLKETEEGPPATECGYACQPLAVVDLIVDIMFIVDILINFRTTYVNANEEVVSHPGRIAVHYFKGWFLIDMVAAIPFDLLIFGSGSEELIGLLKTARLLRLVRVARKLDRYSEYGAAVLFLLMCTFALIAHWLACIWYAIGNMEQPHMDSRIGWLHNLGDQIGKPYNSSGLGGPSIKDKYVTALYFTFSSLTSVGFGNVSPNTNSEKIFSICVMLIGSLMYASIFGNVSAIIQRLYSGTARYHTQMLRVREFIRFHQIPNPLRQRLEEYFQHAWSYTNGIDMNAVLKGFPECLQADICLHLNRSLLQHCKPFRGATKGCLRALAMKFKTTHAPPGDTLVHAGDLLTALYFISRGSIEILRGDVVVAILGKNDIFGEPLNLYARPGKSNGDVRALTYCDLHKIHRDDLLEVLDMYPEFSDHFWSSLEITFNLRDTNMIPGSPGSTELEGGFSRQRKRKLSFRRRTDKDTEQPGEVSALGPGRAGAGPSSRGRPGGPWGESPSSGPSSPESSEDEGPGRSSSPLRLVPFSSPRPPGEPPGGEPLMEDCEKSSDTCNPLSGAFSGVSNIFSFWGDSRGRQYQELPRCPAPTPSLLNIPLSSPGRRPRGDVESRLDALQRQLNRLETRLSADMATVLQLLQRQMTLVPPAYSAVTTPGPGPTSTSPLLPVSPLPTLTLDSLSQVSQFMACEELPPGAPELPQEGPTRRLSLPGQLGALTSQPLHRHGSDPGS

| SMILES | hERG current change (%, negative = inhibition) at 10uM |
| --- | --- |
| O=C(N/N=C/c1ccc[nH]1)c1ccc(COc2cccc3cccnc23)cc1 | -58.3% |
| O=[N+]([O-])c1ccc(N2CCN(C(=S)Nc3ccccc3)CC2)cc1 | -4.16% |
| CCOC(=O)N1CCN(C(=O)CN(Cc2ccc(Cl)cc2)S(=O)(=O)c2ccccc2)CC1 | -70.1% |
| CC(C)(O)C#Cc1ccc(CN2CCCC(CNC(=O)c3ccco3)C2)cc1 (stereo not drawn) | -10.9% |
| COC(=O)c1ccc(-n2cnc(Cl)n2)c(F)c1 | -7.27% |
| CC1CCCCN1C(=O)Cc1ccc(Cl)cc1 (stereo not drawn) | -11.1% |
| Nc1cccnc1S(=O)(=O)c1ccccc1 | 13.8% |
| Cc1nc2ccccc2c(=O)n1NC(=O)c1cccc(Cl)c1 | 13% |
| O=C(Nc1cccc(Cl)c1Cl)c1ccccc1OCC(=O)N1CCOCC1 | -13.5% |
| COC(=O)c1cc(NC(=O)c2cccnc2)cc(C(=O)OC)c1 | 11% |
| CCC(=O)c1ccc(OCC(=O)N2CCc3cc(OC)c(OC)cc3C2)cc1 | -33.2% |
| O=C(Nc1ccccc1Br)C(=O)N1CCCC1 | 3.44% |
| COCCCNC(=O)CCNS(=O)(=O)c1ccc(C)cc1 | -1.45% |
| O=C(c1ccc2ccccc2n1)N1CCN(c2ccccc2Cl)CC1 | -64.8% |
| CC1(C)S[C@@H]2[C@H](NC(=O)COc3ccccc3)C(=O)N2C1C(=O)OCc1ccccc1 (stereo partly drawn) | -48.1% |
| COc1cc2c(C(=O)OCCN(C)C)c(CSc3ccccc3)n(C)c2cc1Br | 5.67% |
| OCC1CCCN1C(=S)Nc1ccccc1 (stereo not drawn) | 3.84% |
| CCc1nnc(NC(=O)CSc2nnc(-c3ccco3)n2CC)s1 | 13.7% |
| O=C(Nc1cccc(C(=O)N2CCN(c3ccc(F)cc3)CC2)c1)c1ccccc1 | -58.7% |
| COCCNC(=O)CSc1nc2cc(OC)c(OC)cc2c(=O)n1Cc1ccco1 | -61.2% |
| Oc1ccc(/C=N/N2CCN(Cc3ccccc3)CC2)cc1 | 7.33% |
| O=C(Nc1ccc(C(=O)O)cc1)/C(=C\c1ccc([N+](=O)[O-])cc1)NC(=O)c1ccc(Br)cc1 | 7.58% |
| COc1ccc(CNC(=O)CN(Cc2ccccc2F)C(=O)c2csnn2)cc1 | -32.7% |
| COc1ccc(NC(=O)C2CCCN(S(=O)(=O)c3ccc4c(c3)CC(C)N4C(C)=O)C2)cc1 (stereo not drawn) | 24.3% |
| COc1cccc(N=Nc2c(N)[nH]n3c(=O)c4c(nc23)CCCC4)c1 | 12.2% |
| COc1cc(NC(=O)CSc2nnc3c(C)cc4c(C)ccc(C)c4n23)c(C(=O)O)cc1OC | 27.1% |
| CCCc1nnc(NC(=O)c2ccncc2)s1 | -3.78% |

| SMILES | hERG current change (%, negative = inhibition) at 10uM |
| --- | --- |
| Cc1ccc2nc(N3C(=O)C(O)=C(C(=O)c4ccco4)C3c3ccc(C)o3)sc2c1.O=C(O)C(=O)O (stereo not drawn) | 1.65% |
| Cc1c(N2C(=O)c3ccc(Br)cc3C2=O)c(=O)n(-c2ccccc2)n1C | 3.45% |
| CCOC(=O)C1(CCc2ccccc2)CCN(Cc2ccccn2)CC1 | -74.3% |
| Cc1ccc(C2OC(=O)C=C2c2ccccc2)cc1 (stereo not drawn) | 3.71% |
| COc1ccc(C/C(O)=C(\C#N)c2nc3ccccc3s2)cc1 | 11.6% |
| CN1CCCC2(CCCN(Cc3nc(Cc4cccc(C(F)(F)F)c4)no3)C2)C1 (stereo not drawn) | -45.2% |
| CCCN(Cc1nnc(-c2cccs2)o1)C(=O)c1cccc(S(=O)(=O)N2CCOCC2)c1 | -25.3% |
| Cn1nc(C(F)(F)F)c(-c2ccc(Br)cc2)c1NC(=O)Nc1ccc(F)cc1F | 13% |
| O=[N+]([O-])c1cccc(-c2ccc(SCc3cccnc3)nn2)c1 | -55% |
| Cc1ccc(/C=N/N2CCN(Cc3ccccc3)CC2)s1 | -15.7% |
| COc1cccc(CNC(=O)CCC2CCCN(Cc3ccc(OC(F)F)cc3)C2)c1 (stereo not drawn) | -76.6% |
| CC(C)(CN1CCN(Cc2ccccc2)CC1)NS(=O)(=O)c1ccccc1 | -39.6% |
| Cc1cccc(/C=C2/Sc3ccc(C(=O)NCCCN4CCOCC4)cc3NC2=O)c1 | -25.3% |
| CC(C)(C)NC(=O)N1CCCN(c2ccc(C(F)(F)F)cn2)CC1 | -0.47% |
| CCN(C(=O)COC(=O)c1cccnc1Nc1cccc(C(F)(F)F)c1)C1CCS(=O)(=O)C1 (stereo not drawn) | -51% |
| Cn1nc(C(F)(F)F)c(-c2ccc(Br)cc2)c1NC(=O)c1cccnc1 | 0.61% |
| COc1cccc(CN(C)C(=O)CCNC(=O)c2ccc(Br)cc2)c1 | 0.786% |
| CCOc1cc(-c2sc(Nc3ccc(CC)cc3)n[n+]2-c2ccccc2)ccc1OC.[Cl-] | -78.7% |
| COc1cccc(C(=O)C2CCCN(Cc3ccc(F)cc3)C2)c1 (stereo not drawn) | -18.6% |
| CCCCNc1ccc(C(=O)OCCN(C)C)cc1.Cl | -11.6% |
| COc1ccc(C(=O)N2CCN(c3ccccn3)CC2)cc1[N+](=O)[O-] | -14.9% |
| Cc1ccc(C(=O)NCCCNC(=O)c2ccccn2)cc1 | 5.5% |
| Cc1ccc(C(=O)c2cc3c(cc2[N+](=O)[O-])OCCO3)cc1 | -9.5% |
| O=C(NCCNc1nccc(C(F)(F)F)n1)c1cccc(C(F)(F)F)c1 | -8.47% |
| CCOC(=O)N1CCN(CC(O)COC(CC)c2ccccc2)CC1.Cl (stereo not drawn) | -19.6% |
| CCCCC1C(C#N)=C(C)NC2=C1C(=O)CC(C)(C)C2 (stereo not drawn) | -9.68% |
| Cc1nc2ccccn2c1P(=Nc1ccccc1)(N(C)C)N(C)C | -52.5% |
